Only a selection was taken, and hits are over-represented in it overall.
SF-1 inh – inhibitors of human SF-1, primary screen, cell-based, CHO-K1, Gal4-SF-1 LBD, luciferase luminescence | inhibition, % at 10 µM | Steroidogenic factor 1 (Homo sapiens), Q13285 | CHO-K1 Gal4-SF-1 LBD luciferase reporter | AID 525, 2006 | hit rate 0.55% among 65,000;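 active means inhibition above the mean inhibition of all tested compounds plus 3 SD, cut at about 48% in these data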;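 further: 0% = SF-1 transfected cells with DMSO and 100% = mock-transfected cells lacking SF-1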
Target sequence (Q13285 whole entry, looked up, the tested form may be a part): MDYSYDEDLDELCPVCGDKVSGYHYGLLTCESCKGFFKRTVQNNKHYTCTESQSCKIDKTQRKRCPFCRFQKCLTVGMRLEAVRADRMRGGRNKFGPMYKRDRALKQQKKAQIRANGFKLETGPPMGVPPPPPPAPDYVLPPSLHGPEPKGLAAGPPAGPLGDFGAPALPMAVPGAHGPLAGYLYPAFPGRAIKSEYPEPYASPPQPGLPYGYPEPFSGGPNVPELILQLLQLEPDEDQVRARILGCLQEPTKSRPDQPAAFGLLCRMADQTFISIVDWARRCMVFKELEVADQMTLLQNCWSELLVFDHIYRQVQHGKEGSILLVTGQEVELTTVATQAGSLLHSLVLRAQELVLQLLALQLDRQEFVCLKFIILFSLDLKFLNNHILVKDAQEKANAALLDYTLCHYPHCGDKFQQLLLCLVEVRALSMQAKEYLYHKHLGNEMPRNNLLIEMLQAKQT
An asterisk follows results filed as active.

SMILES	SF-1 inh
COCCNC(=O)CSCc1nc(-c2ccc(SC)cc2)oc1C	90.0*
CC(=O)Nc1ccc(C(=O)Nc2ccc(S(=O)(=O)N3CCCC3)cc2)cc1	10.6
Cc1ccc(NC(=O)CS(=O)CC(=O)NCC2CCCO2)cc1 (centres undefined)	8.5
CC(=O)c1ccc(OCC(O)CN2CCN(Cc3ccc4c(c3)OCO4)CC2)cc1 (centres undefined)	-27.0
Cc1cc(-c2ccccc2)nc(N2CCC(C(=O)NC(C)C)CC2)n1	-96.8
O=C(/C=C\Nc1ccc2c(c1)OCO2)c1ccccn1	83.1*
CCN1CCc2c(sc3c2c(NCc2ccco2)nc2nnnn23)C1	-2.4
O=S(=O)(Nc1cccc(C(F)(F)F)c1)c1cccnc1	5.1
COc1ccc(CCNc2oc(COc3ccccc3)nc2C#N)cc1	-4.7
Fc1ccc2[nH]c3c(N4CCN(c5ccccc5)CC4)ncnc3c2c1	59.6*
CCN(CC)c1ccc2cc(-c3nnc(-c4ccncc4)o3)c(=O)oc2c1	-73.2
CC(C)NCC(O)Cn1c2c(c3ccccc31)CCc1c-2cnn1-c1ccccc1 (centres undefined)	52.5*
CCCC1C(c2ccc(OC)cc2)C(C#N)(C#N)C2(C#N)CC1(N)NC2=O (centres undefined)	-8.0
CCC(C)(C(=O)NC1CCCC1)N(C(=O)c1cnccn1)c1c(C)n(C)n(-c2ccccc2)c1=O (centres undefined)	-11.0
COc1cccc(-c2nc(-c3ccccn3)no2)c1OC	-50.1
CCc1nc(C)c(-c2ccccc2)c(=O)[nH]1	-10.3
Cc1ccc(S(=O)(=O)N2CCN(C(=O)N3CCOCC3)C2C)cc1 (centres undefined)	11.5
Cc1ccccc1-c1noc(-c2ccc(O)cc2)n1	-33.3
c1ccc2c(c1)oc1c(Nc3ccc(CN4CCOCC4)cc3)ncnc12	-54.0
Cc1ccc(SCCNC(=O)C(CO)(CO)CO)cc1	-4.7
COc1ccc(S(=O)(=O)N(CC(=O)N2CCN(C)CC2)c2ccc(C)cc2)cc1OC	0.5
CSCC[C@H](NC(=O)NCCC1=CCCCC1)C(=O)O	-9.4
Cc1cc(NC(=O)CCCS(=O)(=O)c2nc(-c3cccs3)cc(C(F)(F)F)n2)no1	48.4*
CCOC(=O)Cn1c(CN2CC(C)OC(C)C2)nc2c1c(=O)n(C)c(=O)n2C (centres undefined)	-0.5
CCc1c(C)nc2ncnn2c1NCCc1ccc(OC)cc1	85.2*
SMILES	SF-1 inh
O=C(OCc1c(F)cccc1Cl)c1cnccn1	-9.5
O=C(CSc1nnnn1C1CCCC1)Nc1cccc(NC(=O)c2ccco2)c1	-2.8
COC(=O)COc1ccc(S(=O)(=O)NCc2ccncc2)cc1	17.3
O=S(=O)(c1ccc2c(c1)C(=NO)c1cc(S(=O)(=O)N3CCCCC3)ccc1-2)N1CCCCC1	96.5*
O=C1OCCC1Sc1nnc(-c2ccc3c(c2)OCO3)n1-c1ccccc1 (centres undefined)	3.8
COC(=O)c1ccc(COc2ccc(-c3nn[nH]n3)cc2)cc1	-24.3
CN(C)C(=O)N1CCCC(C(=O)NCc2ccccc2)C1 (centres undefined)	-2.2
Cc1ccc(Nc2nc3nonc3[nH]c2=O)cc1	-31.0
Cc1ccc(-n2c(=O)cc(N3CCCCCC3)[nH]c2=O)cc1	-6.4
Cc1cccc(OCC(O)CN2CCN(C3CCCCC3)CC2)c1 (centres undefined)	-36.2
CCc1ccc(-c2nc(CSCC(=O)NCCCN3CCCC3=O)c(C)o2)cc1	63.3*
O=S(=O)(C/C(=C/CO)S(=O)(=O)c1ccccc1)c1ccccc1	95.5*
CCCC(=O)Nc1ccc(NC(=O)c2cccc(OC)c2)nc1	-60.4
CCCCNC1C(CC)C(CCC)C(C#N)(C#N)C1(C#N)C#N (centres undefined)	22.3
CCn1ccnc1C(O)c1cccc(OC)c1OC (centres undefined)	-8.2
O=C(NCc1ccco1)c1ccc2nc3sc4c(c3c(=O)n2c1)CCCC4	60.0*
c1ccc(-n2c(Cc3cn4ccsc4n3)nnc2N2CCOCC2)cc1	-5.9
CCc1ccccc1NC(=O)c1nnn(CC(=O)Nc2ccccc2C)c1N	4.1
COC(=O)c1c(C)[nH]c(C(=O)OCc2ccc(F)cc2)c1C	-59.8
O=C1CC(N2CCOCC2)C(=O)N1CCc1ccccc1 (centres undefined)	9.0
c1ccc2c(c1)CCN(c1ncnc3c1[nH]c1ccccc13)C2	85.7*
O=C(CCC(=O)c1ccc[nH]1)c1ccc(Cl)cc1	-51.9
Nc1c(C(=O)Nc2ccc3c(c2)OCCO3)nnn1CCc1ccccc1	-92.4
Cc1c(N=C2SCC(=O)N2c2c(C)n(C)n(-c3ccccc3)c2=O)c(=O)n(-c2ccccc2)n1C	-21.2
Cc1cc(/C=c2/sc3nc4ccccc4n3c2=O)c(C)n1-c1ccccn1	85.1*
SMILES	SF-1 inh
CC1CCCCN1C(=O)C1CC(c2ccc(F)cc2)=NO1 (centres undefined)	-62.6
COc1ccc(S(=O)(=O)N2CCCC2C(=O)Nc2ccc(O)cc2)cc1 (centres undefined)	0.9
CCCN(Cc1ccccc1)C(=O)Nc1ccc2c(c1)nnn2C	-32.9
COCCNC(=O)c1ccc2ccccc2n1	-8.1
COc1ccc(C(=O)Nc2ccc(C)cn2)c(OC)c1	82.1*
CC(C)CC(NC(=O)OC(C)(C)C)C(=O)NC(C(=O)N1CCCC1C(N)=O)C(C)C (centres undefined)	12.8
COc1cccc(CNC(=O)c2nnn(CC(=O)Nc3ccc(C)c(C)c3)c2N)c1	56.0*
CCOc1ccc(NC(=O)CSc2nnc(C3CC3)n2N)cc1	3.2
CCCC12CN3CC(C)(CN(C1)C3c1ccc(OC(C)C)cc1)C2=O (centres undefined)	8.5
COc1cc2ccccc2cc1C(=O)Nc1cccnc1	-49.5
COc1cc2c(cc1NC(=O)CSc1nnnn1-c1ccccc1)oc1ccccc12	84.1*
Brc1ccc(-c2nc(-c3cccnc3)no2)o1	-66.4
CCOC(=O)c1sc(NC(=O)c2ccc3ncsc3c2)nc1C	-76.5
O=C(CSc1nnc(Cc2ccccc2)o1)N1CCOCC1	-21.0
COc1ccccc1N1CCN(C(=O)c2ccc(S(=O)(=O)N3CCCC3)cc2)CC1	-9.7
Cn1c(=O)oc2cc(S(=O)(=O)N3CCC(N4CCCCC4)CC3)ccc21	25.7
O=c1cc(N2CCN(c3ccccc3)CC2)[nH]c(=O)n1C1CCCCC1	51.6*
CCn1cnc2c1c(=O)n(CC(=O)Nc1cc(C)on1)c(=O)n2Cc1ccccc1	-0.5
CCn1nccc1C(=O)Nc1ccc(Cl)cc1Cl	-66.7
c1cc(CNc2ccc3c(c2)OCO3)ccn1	-6.9
COc1cccc(-c2nc(CS(=O)(=O)CC(=O)N3CCN(C)CC3)c(C)o2)c1	-6.6
CC1Cc2ccccc2N1C(=O)CCNS(=O)(=O)c1cccc2nsnc12 (centres undefined)	6.9
CCOC(=O)/C=C1\CC(=O)Nc2nonc2N1	11.2
O=C(CSc1nnc(Cc2cc(=O)[nH]c(=O)[nH]2)n1-c1ccc(F)cc1)N1CCCCC1	2.7
O=C(CSc1ccccn1)N1CCN(c2ccccc2)CC1	-1.0
SMILES	SF-1 inh
CC(=O)NCc1ccc(-c2csc(N)n2)s1	6.7
COc1ccc(-c2cc(C(=O)OC3CCOC3=O)c3ccccc3n2)cc1OC (centres undefined)	-5.9
COC(=O)c1cc(OC)c(OC)cc1NC(=O)CSc1nnnn1Cc1ccccc1	-16.5
CS(=O)(=O)N1CCCC(C(=O)NCCN2CCC(Cc3ccccc3)CC2)C1 (centres undefined)	-15.0
CN1CCN(C2=C(Cl)C(=O)N(c3cccc(Cl)c3)C2=O)CC1	15.0
O=C(NC(NCc1ccccn1)(C(F)(F)F)C(F)(F)F)c1ccco1	-1.2
COc1ccc(Nc2nc(C)c3ccccc3n2)cc1	-98.7
CCOC(=O)c1nnn(-c2nn3nnnc3c3ccccc23)c1C	0.2
COc1cc2c(cc1OC)C(C)N(C(=O)C1COc3ccccc3O1)CC2 (centres undefined)	7.1

Screens: PubChem BioAssay, The Scripps Research Institute Molecular Screening Center
